Data on 32 molecules can be found in ChEMBL document CHEMBL5606458, “ASAP - ZIKV NS2B-NS3 protease fluorescence single point” (2024).

Hit rate of the full screen: of about 2,700 compounds, about 160 (5.9%) showed an effect of 50% or more. This excerpt belongs to a sample that is enriched for strong results.

One may read the inhibition as the change of the read-out against control, counted positive when it falls.

The assay deals with Nonstructural protein 3 (Zika virus) (UniProt A0A024AXB9).
[1] abbreviates: PRVABC59, Concentration 15.0 uM, Number of replicates 1.0.

Chain of Nonstructural protein 3 (Zika virus) (A0A024AXB9 as listed by the source): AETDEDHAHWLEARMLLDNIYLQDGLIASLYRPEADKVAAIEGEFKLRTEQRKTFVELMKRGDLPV

For `O=C(NCc1cccc(-c2ccccc2)c1)c1cc(Cl)ccc1NS(=O)(=O)c1ccc(Oc2ccccc2Cl)cc1`, the inhibition under setting [1] turned out to be 54.4%.
Same read-out and setting: the value for `O=C(NCc1ccc(-c2ccccc2)cc1)c1cc(Cl)ccc1NS(=O)(=O)c1ccc(Oc2ccccc2Cl)cc1` was 9%; that for `O=C(NCc1ccccc1-c1ccccc1)c1cc(Cl)ccc1NS(=O)(=O)c1ccc(Oc2ccccc2Cl)cc1` was 13.1%.
The same measure, in the same setting: the value for `O=C(NCc1nnc(-c2ccccc2)o1)c1cc(Cl)ccc1NS(=O)(=O)c1ccc(Oc2ccccc2Cl)cc1` was 54.2%; that for `O=C(NCc1coc(-c2ccccc2)n1)c1cc(Cl)ccc1NS(=O)(=O)c1ccc(Oc2ccccc2Cl)cc1` was 45.4%; that for `O=C(NCc1ccccc1)c1cc(Cl)ccc1NS(=O)(=O)c1ccc(Oc2ccccc2Cl)cc1` was 11.2%.
In the case of `Cn1cccc(CN2CCC(c3c[nH]c4cccnc34)CC2)c1=O`, the inhibition reads like this: (PRVABC59, Concentration 49.5 uM, Number of replicates 2.0, Standard deviation 0.07177165759495889 %) -0.869%; (PRVABC59, Concentration 99.01 uM, Number of replicates 2.0, Standard deviation 0.38070186159308106 %) 1.77%; (PRVABC59, Concentration 198.0 uM, Number of replicates 2.0, Standard deviation 0.010921765735719036 %) 3.27%.
On to `O=C(c1cc(Cl)ccc1NS(=O)(=O)c1ccc(Oc2ccccc2Cl)cc1)N1CCNC(=O)C12CCCCC2`, for which the inhibition under setting [1] was found to be 17.6%.
For `COc1ccccc1[C@H](C)NC(=O)C1CCN(c2ccc(C=O)cc2)CC1`, the inhibition (PRVABC59, Concentration 10.0 uM, Number of replicates 1.0) was 25.4%.
For `Cc1cc(N)cc(CNc2cccc3c(CO)cc(C)nc23)c1`, the inhibition came out at 36.2% (PRVABC59, Concentration 49.95 uM, Number of replicates 2.0, Standard deviation 0.17563299841544527 %) and 52.6% (PRVABC59, Concentration 99.9 uM, Number of replicates 2.0, Standard deviation 0.025091199030293523 %).
Turning to `Cc1cc(N)cc(CNC(=O)c2ccccc2Cc2cccc3c(CO)cc(C)nc23)c1`, the inhibition reads like this: (PRVABC59, Concentration 49.95 uM, Number of replicates 2.0, Standard deviation 0.03145975642768365 %) 34.6%; (PRVABC59, Concentration 99.9 uM, Number of replicates 2.0, Standard deviation 1.7408307334956623 %) 60.7%.
As for `Cc1cc(N)cc(CNC(=O)c2cccc(Cc3cccc4c(CO)cc(C)nc34)c2)c1`, the inhibition came out at 22.4% (PRVABC59, Concentration 49.95 uM, Number of replicates 2.0, Standard deviation 0.660675115468642 %) and 46.9% (PRVABC59, Concentration 99.9 uM, Number of replicates 2.0, Standard deviation 1.0067445744655332 %).
Take `Cc1cc(N)cc(CNC(=O)Cc2cccc3c(CO)cc(C)nc23)c1`: the inhibition by setting is: (PRVABC59, Concentration 49.95 uM, Number of replicates 2.0, Standard deviation 1.6254724488978287 %) 7.61%; (PRVABC59, Concentration 99.9 uM, Number of replicates 2.0, Standard deviation 2.5640510708053585 %) 31.2%.
`Cc1cc(CO)c2cccc(NCc3ccc(S(N)(=O)=O)cc3)c2n1`: the inhibition (PRVABC59, Concentration 49.95 uM, Number of replicates 2.0, Standard deviation 2.3986730749821903 %) is -5.11% and the inhibition (PRVABC59, Concentration 99.9 uM, Number of replicates 2.0, Standard deviation 1.886822696290366 %) was -8.96%.
As to `Cc1cc(CO)c2cccc(NCc3ccc(C(N)=O)cc3)c2n1`, the inhibition (PRVABC59, Concentration 49.95 uM, Number of replicates 2.0, Standard deviation 0.6911398690966805 %) was -7.9% and the inhibition (PRVABC59, Concentration 99.9 uM, Number of replicates 2.0, Standard deviation 1.6597447488203414 %) is -2.82%.
Consider `Cc1c(C(=O)N2CCC(n3cc(CO)nn3)CC2)[nH]c2cc(Cl)cc(Cl)c12`, for which the inhibition was 4.02% (PRVABC59, Concentration 49.5 uM, Number of replicates 2.0, Standard deviation 1.4208906347015848 %); 9.8% (PRVABC59, Concentration 99.01 uM, Number of replicates 2.0, Standard deviation 0.494827603753062 %); 15.6% (PRVABC59, Concentration 198.0 uM, Number of replicates 2.0, Standard deviation 0.23449629857012413 %).
Consider `Cc1cc(CO)c2cccc(CC(=O)Nc3cc(C)on3)c2n1`, for which the inhibition worked out at 91.5% (PRVABC59, Concentration 49.95 uM, Number of replicates 2.0, Standard deviation 1.089187856250299 %) and 93.2% (PRVABC59, Concentration 99.9 uM, Number of replicates 2.0, Standard deviation 0.03053454880917251 %).
With `Cc1cc(CO)c2cccc(Cc3ccccc3C(=O)Nc3cc(C)on3)c2n1`, the inhibition was -2.77% (PRVABC59, Concentration 49.95 uM, Number of replicates 2.0, Standard deviation 0.7445712834152752 %) and 0.512% (PRVABC59, Concentration 99.9 uM, Number of replicates 2.0, Standard deviation 1.0119877161772735 %).
Regarding `Cc1cc(CO)c2cccc(CC(=O)Nc3cc(O)[nH]n3)c2n1`, the inhibition was -5.29% (PRVABC59, Concentration 49.95 uM, Number of replicates 2.0, Standard deviation 0.5293246306718348 %) and 1.86% (PRVABC59, Concentration 99.9 uM, Number of replicates 2.0, Standard deviation 0.9008701737196211 %).
For `Cc1cc(CO)c2cccc(Cc3cccc(C(=O)Nc4cc(C)on4)c3)c2n1`, the inhibition runs as follows: (PRVABC59, Concentration 49.95 uM, Number of replicates 2.0, Standard deviation 0.5505632705734445 %) 18.4%; (PRVABC59, Concentration 99.9 uM, Number of replicates 2.0, Standard deviation 1.053935557806211 %) 51.2%.
Regarding `Cc1cc(CO)c2cccc(CC(=O)Nc3cc(C)[nH]n3)c2n1`, the inhibition was found to be 0.209% (PRVABC59, Concentration 49.95 uM, Number of replicates 2.0, Standard deviation 1.1960706203468343 %) and 7.1% (PRVABC59, Concentration 99.9 uM, Number of replicates 2.0, Standard deviation 0.6463869966486608 %).
As for `Cc1cc(CO)c2cccc(Cc3cccc(C(=O)Nc4cc(C)[nH]n4)c3)c2n1`, the inhibition reads like this: (PRVABC59, Concentration 49.95 uM, Number of replicates 2.0, Standard deviation 3.093641395210206 %) 6.52%; (PRVABC59, Concentration 99.9 uM, Number of replicates 2.0, Standard deviation 2.134087804085351 %) 9.51%.
`CNC(=O)c1nc(Cl)ccc1NS(=O)(=O)c1ccc(Oc2ccccc2Cl)cc1`: the inhibition (PRVABC59, Concentration 49.5 uM, Number of replicates 2.0, Standard deviation 0.024233932131581936 %) is -1.72%.
Turning to `O=C(Nc1nc(Cl)nc2nc[nH]c12)c1cc(Cl)ccc1NS(=O)(=O)c1ccc(Oc2ccccc2Cl)cc1`, the inhibition under setting [1] came to 22.5%.
Turning to `Cc1nn([C@@H](C)c2nnnn2C2CC2)cc1C1CCNCC1`, the inhibition (PRVABC59, Concentration 49.5 uM, Number of replicates 2.0, Standard deviation 2.3033064314790743 %) is -1.29%; the inhibition (PRVABC59, Concentration 99.01 uM, Number of replicates 2.0, Standard deviation 2.6844291293545366 %) was -0.376%; the inhibition (PRVABC59, Concentration 198.0 uM, Number of replicates 2.0, Standard deviation 0.3562668047004051 %) was -3.04%.
With `CC(C)(C)c1csc(NC(=O)c2cc(Cl)ccc2NS(=O)(=O)c2ccc(Oc3ccccc3Cl)cc2)n1`, under setting [1], the inhibition was found to be 22.1%.
Regarding `Cc1cc(CO)c2cccc(Cc3ccccc3NC(=O)c3nc(-c4ccccc4)oc3C(F)(F)F)c2n1`, the inhibition by setting is: (PRVABC59, Concentration 49.95 uM, Number of replicates 2.0, Standard deviation 1.8373680900098652 %) 5.06%; (PRVABC59, Concentration 99.9 uM, Number of replicates 2.0, Standard deviation 1.2469667752869535 %) 9.26%.
Take `Cc1cc(CO)c2cccc(NC(=O)c3nc(-c4ccccc4)oc3C(F)(F)F)c2n1`: the inhibition runs as follows: (PRVABC59, Concentration 49.95 uM, Number of replicates 2.0, Standard deviation 2.699761899961709 %) 15.3%; (PRVABC59, Concentration 99.9 uM, Number of replicates 2.0, Standard deviation 2.5993991268892636 %) 24.8%.
As to `Cc1cc(CO)c2cccc(Cc3cccc(NC(=O)c4nc(C5CCNCC5)oc4C)c3)c2n1`, the inhibition runs as follows: (PRVABC59, Concentration 49.95 uM, Number of replicates 2.0, Standard deviation 2.83494201600161 %) -5.64%; (PRVABC59, Concentration 99.9 uM, Number of replicates 2.0, Standard deviation 2.936734747350333 %) -6.74%.
In the case of `Cc1cc(CO)c2cccc(NC(=O)[C@H]3CCNC3)c2n1`, the inhibition reads like this: (PRVABC59, Concentration 49.95 uM, Number of replicates 2.0, Standard deviation 1.562551081581127 %) -4.16%; (PRVABC59, Concentration 99.9 uM, Number of replicates 2.0, Standard deviation 2.5850257028478962 %) 4.64%.
On to `Cc1cc(CO)c2cccc(Cc3ccccc3NC(=O)c3nc(C4CCNCC4)oc3C)c2n1`, for which the inhibition was 12.3% (PRVABC59, Concentration 49.95 uM, Number of replicates 2.0, Standard deviation 3.130141914719793 %) and 60.8% (PRVABC59, Concentration 99.9 uM, Number of replicates 2.0, Standard deviation 0.6412983547468495 %).
With `Cc1cc(CO)c2cccc(NC(=O)c3nc(C4CCNCC4)oc3C)c2n1`, the inhibition amounted to 81.5% (PRVABC59, Concentration 49.95 uM, Number of replicates 2.0, Standard deviation 16.97136657317194 %) and 88.9% (PRVABC59, Concentration 99.9 uM, Number of replicates 2.0, Standard deviation 2.022315036184036 %).
